# Screening data (PubChem)
# IL1B secr inh – blocks inflammasome-driven IL-1 beta release. THP-1 LPS/ATP IL-1B secretion, AlphaLISA, 16 h; active compounds read low. activity change, % at 57.5 µM. 360,000 compounds, 4.7% hits; in the data active = activity change below about -50%; inconclusive = mostly about -30% to -49%
#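 THP-1 cells pretreated 1 hr with compounds (up to 57.5 uM final), then stimulated with LPS (250 ng/mL final) plus ATP (1.25 mM final); secreted IL-1B measured by AlphaLISA after 16 hr, decreased signal indicating inhibition.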
# TDP1 cell noCPT – qHTS for Inhibitors of human tyrosyl-DNA phosphodiesterase 1 (TDP1): qHTS in cells in absence of CPT; 420,000 compounds, 15% hits; DT40 Tdp1-/- hTDP1 cells, no CPT, ATP luminescence, 48 h; Potency, µM (highest dose often 46.2 µM), for inactives: at the highest dose activity change, negative = growth inhibition, most hits filed as inhibitors; also: potency is read from the fitted curve at half-maximal effect; nearly all actives have a fitted effect of over 55% in size
#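 A cellular qHTS used chicken DT40 cells lacking endogenous Tdp1 but carrying stably transfected human TDP1. Compounds were applied without camptothecin, and cell growth kinetics were judged by ATP-dependent luminescence after ≥48 hr.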
# HT1080-NT tox – kills 2HG-producing HT-1080-NT fibrosarcoma cells; Potency, µM (doses to about 46.1 µM), without a hit: at the top dose activity, negative = less viability, actives largely listed as cytotoxic; 360,000 compounds, 1.6% hits; HT-1080-NT fibrosarcoma viability, CellTiter-Glo ATP luminescence, 48 h;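 also: NT is the 2HG producing partner of a matched IDH1 knockdown line; potency is read from the fitted curve at half-maximal effect; 0% = DMSO-treated cells and -100% = media-only wells without cells; nearly all actives have a fitted effect of over 55% in size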
#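 Viability by CellTiter-Glo luminescence after 48 h compound exposure at 37C of HT-1080-NT cells (750/well, RPMI, 5% FBS). % activity scaled between DMSO wells and medium-only wells, then curve-fitted and categorized by curve class.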
# DT40 TDP1 CPT – DT40-hTDP1 cell growth loss with CPT | Potency, µM (series often up to 46.2 µM), for the others: top-dose activity change, negative = growth inhibition, hits mostly inhibitors | 420,000 compounds, 12% hits | AID 686979 | chicken DT40 Tdp1-/-;hTDP1 cells + 20 nM CPT, ATP luminescence, 48 h; also: potency is read from the fitted curve at half-maximal effect; nearly all actives have a fitted effect of over 55% in size
#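 Chicken DT40 Tdp1-/- cells stably complemented with human TDP1 were seeded at 400 cells/well in medium containing 20 nM camptothecin, exposed to pin-transferred compounds, and grown at 37 °C for at least 48 hr. Viability was read as ATP luminescence.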
# HT1080 IDH1KD tx – HT-1080 IDH1 knockdown cell toxicity (counter line). Potency, µM (top dose mostly 46.1 µM), inactives show at the highest dose activity, negative = toxicity, most hits filed as cytotoxic. HT-1080 IDH1 knockdown viability, ATP luminescence, 48 h. AID 686971. 360,000 compounds, 2% hits;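 also: potency is read from the fitted curve at half-maximal effect; 0% = DMSO wells and -100% = cell-free medium wells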
#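 Using the IDH1-knockdown HT-1080 line run in the same batch and compound series as the NT line, viability after 48 h at 37 °C was determined by CellTiter-Glo luminescence and expressed as % activity.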
# Active calls of the source: *; ? = inconclusive; . = no result given; [ ] = remark or other dose. A selection: hits, their analogues and other compounds. The true share with any hit is near 19%. Unless noted, calls follow the shape of the dose curve; as a rule, active = well fitted curve in the direction sought with a large enough effect; inconclusive = small, poorly fitted or top-dose-only effect, or another doubt; inactive = no such curve, though single readings can be large; an effect the other way counts as inactive or inconclusive. Unless noted, % is scaled to controls: 0 for no effect and ±100 for the full control effect.
SMILES,IL1B secr inh,TDP1 cell noCPT,HT1080-NT tox,DT40 TDP1 CPT,HT1080 IDH1KD tx
Cc1ccc(C)c(CSc2nnc([C@@H]3CCCN3)o2)c1,2.5,-12.1%,-2.0%,-7.2%,-0.9%
CC(C)c1ccc(N(CC(=O)N2CCOCC2)S(C)(=O)=O)cc1,22.0,1.6%,-6.2%,25.0%,1.6%
O=S(=O)(c1ccc(F)cc1F)N1CCN(CCO)CC1,26.5,8.6%,0.8%,10.1%,8.1%
CN(C)S(=O)(=O)N(CC(=O)Nc1ccc(S(=O)(=O)N2CCCC2)cc1)c1ccccc1,-12.0,?,-0.6%,-28.4%,-7.1%
O=C(NNc1c2ccccc2nc2ccccc12)c1ccc(O)cc1,-21.6,?,-7.1%,13µM*,-19.6%
Cc1nn2c(N3CCN(C(=O)c4ccco4)CC3)cc(C(C)(C)C)nc2c1-c1ccccc1,-25.7,?,-5.2%,?,-5.1%[9.24 µM]
Cc1ccccc1C(=O)N1CCN(C(c2ccccc2)c2ccccc2)CC1,-28.7,23.1µM*,-13.1%,?,-20.1%
COc1ccc(OC)c(NS(=O)(=O)c2ccc(Br)s2)c1,.,18.4µM*,.,16.4µM*,.
COc1cccc(CC2(CO)CCCN(Cc3ccc(CO)o3)C2)c1 (stereo not given),19.8,-3.3%,0.6%,-15.1%,1.1%
O=S(=O)(c1cccc2c(S(=O)(=O)N3CCCC3)cccc12)N1CCCC1,6.9,16.4µM*,4.7%,?,7.7%
COc1ccccc1-c1cc(C(=O)N2CCN(S(=O)(=O)c3ccc(C)cc3)CC2)[nH]n1,-10.5,?,-8.7%,23.1µM*,-8.3%
CC(=O)Oc1ccc(-c2cccc(C(=O)OCC(=O)Nc3ccccc3Oc3ccccc3)c2)cc1,16.1,18.4µM*,?,-26.8%,?
NNC(=S)NC1CCCCCCCCCCC1,0.0,8.2µM*,-22.8%,?,-20.5%
O=C(CSc1nnc(Cc2ccccc2)o1)Nc1cccc(F)c1,19.4,-2.6%,0.1%,-8.0%,0.2%
COc1ccc(CN2CCN(CC(=O)Nc3ccccc3C(=O)NC3CC3)CC2)cc1F,-23.9,-27.3%,-14.2%,-18.1%,-6.5%
CCCC(=O)N1CCCC1(C)C(=O)NCCc1ccccn1 (stereo not given),19.8,6.4%,14.1%,-2.7%,18.6%
O=C(Cc1ccc(-c2ccccc2)cc1)Nc1ccccn1,-69.5*,?,-12.6%,1.3%,-25.0%
Cc1ccc(N(CC(O)Cn2c3ccccc3c3ccccc32)S(C)(=O)=O)c(C)c1 (stereo not given),-71.8*,?,17.8µM*,?,?
CC(C)CCNC(=O)CCCN1C(=O)c2ccccc2Sc2ncccc21,.,?,.,14.6µM*,.
COc1ccc(-n2nc(C(=O)N3CCC(C#N)CC3)c3c4ccccc4n(C)c3c2=O)cc1,46.7,-16.0%,5.5%,1.6%,-3.1%
CC1CN(c2ccc([N+](=O)[O-])cc2C#N)CC(C)O1 (stereo not given),0.7,-6.6%,9.8%,4.5%,11.0%
COc1cc(CN2CCC3(CC2)CC3C(=O)Nc2ccc3sc(C)nc3c2)ccc1F (stereo not given),.,-15.2%,.,-7.6%,.
N#CC1=C(N)Oc2cc3ccccc3cc2C1c1cccs1 (stereo not given),0.0,11.2µM*,?,11.2µM*,?
CCC(C)[C@H]1CN=C(N)N1CCc1cccc(F)c1 (stereo not given in full),-19.9,13µM*,0.0%,18.4µM*,6.2%
CCc1ccc(Sc2cc(C(=O)NC(C)CC)c3ccccc3n2)cc1 (stereo not given),.,16.4µM*,.,16.4µM*,.
SMILES,IL1B secr inh,TDP1 cell noCPT,HT1080-NT tox,DT40 TDP1 CPT,HT1080 IDH1KD tx
COc1ccc(CN2C[C@@H](CO)O[C@@H](n3cnc4c(N5CCN(c6ccccc6)CC5)ncnc43)C2)cc1,-19.6,16.4µM*,?,?,18.4µM*
COc1ccccc1C(=O)C1CCCN(C(=O)c2cccnc2SC)C1 (stereo not given),38.0,?,-0.7%,?,9.4%
O=C(c1cnc(N2CCN(c3ncccn3)CC2)c2ccccc12)N1CCN(c2ncccn2)CC1,-53.8*,14.6µM*,-16.9%,14.6µM*,-27.6%
Cc1cc(C)cc(C(=O)NCC(=O)OCC(=O)NC2CCCc3ccccc32)c1 (stereo not given),19.0,-7.7%,-1.4%,4.6%,-4.3%
NC(=O)c1ccsc1NC(=O)c1ccc(S(=O)(=O)N2CCCc3ccccc32)cc1,0.0,18.4µM*,-18.9%,16.4µM*,-20.4%
CSc1ccc(C(=O)C2CCCN(C(=O)c3ccc4c(c3)no[n+]4[O-])C2)cc1 (stereo not given),-67.0*,13µM*,26.0%,?,-7.1%
COc1ccc(-c2ccc3c(c2)S(=O)(=O)c2cccc(C(=O)NC4CC4)c2C3=O)cc1OC,-2.4,-27.2%,5.9%,?,-18.6%
CN(C)c1ccccc1C(=O)N1CCCC(C(=O)c2ccc3ccccc3c2)C1 (stereo not given),-7.6,23.1µM*,-22.9%,?,-28.3%
Cc1ccc(NC(=O)CCc2c[nH]c3ccccc23)nc1,31.3,2.59µM*,?,2.59µM*,?
CCCn1nnc(NC(=O)/C=C/c2cc(Br)ccc2OC)n1,-7.8,-7.8%,-4.3%,23.4%,-22.6%
COc1ccc(CC(=O)Nc2nnc(C(C)(C)C)s2)cc1OC,0.0,16.4µM*,2.3%,?,-19.7%
Cc1noc(C)c1COC(=O)c1ccc2c(c1)OCO2,1.9,-7.1%,20.1%,11.6%,9.0%
CCCCCCCCCC1(CC(=O)OCC)SCCN1C(N)=O (stereo not given),0.0,14.6µM*,-4.8%,?,-16.6%
Cc1cc(OCC(=O)OCC(=O)NC2CCS(=O)(=O)C2)ccc1Cl (stereo not given),-17.1,2.1%,17.8%,-1.0%,12.8%
O=S(=O)(c1cnc(Cl)c(Cl)c1)N1CCCc2ccccc21,-101.2*,16.4µM*,?,18.4µM*,?
CCNc1nc(NCC)n2c(SC(C)C(=O)c3ccc(C)cc3)nnc2n1 (stereo not given),1.2,13µM*,4.5%,?,0.7%
